Test results as given in PubChem BioAssay AID1851 (National Center for Advancing Translational Sciences (NCATS), 2009).
Where “and” joins values, the source holds several entries; their conditions need not be identical. Identical values can stand only once. In all, about 16,000 compounds went through this assay and about 5,800 (36%) were called active. About 23% were inconclusive and are not listed. The call rests on the fitted dose curve; in most records, active means well fitted curve in the direction sought with a large enough effect; inconclusive means small, poorly fitted or top-dose-only effect, or effect the other way; inactive means no such curve, though single readings can be large or run the other way. This is one part of the list. The source holds several records for some structures; these can differ, active in one and inactive in another.

biological target: Cytochrome P450 2C19 (Homo sapiens) (UniProt P33261); test: Cytochrome panel assay with activity outcomes; conditions: recombinant CYP, pro-luciferin dealkylation, luminescence, p450-cyp2c19; series mostly up to 57.1 µM; activity, negative = inhibition: at the top concentration
Sequence (P33261 whole entry, looked up): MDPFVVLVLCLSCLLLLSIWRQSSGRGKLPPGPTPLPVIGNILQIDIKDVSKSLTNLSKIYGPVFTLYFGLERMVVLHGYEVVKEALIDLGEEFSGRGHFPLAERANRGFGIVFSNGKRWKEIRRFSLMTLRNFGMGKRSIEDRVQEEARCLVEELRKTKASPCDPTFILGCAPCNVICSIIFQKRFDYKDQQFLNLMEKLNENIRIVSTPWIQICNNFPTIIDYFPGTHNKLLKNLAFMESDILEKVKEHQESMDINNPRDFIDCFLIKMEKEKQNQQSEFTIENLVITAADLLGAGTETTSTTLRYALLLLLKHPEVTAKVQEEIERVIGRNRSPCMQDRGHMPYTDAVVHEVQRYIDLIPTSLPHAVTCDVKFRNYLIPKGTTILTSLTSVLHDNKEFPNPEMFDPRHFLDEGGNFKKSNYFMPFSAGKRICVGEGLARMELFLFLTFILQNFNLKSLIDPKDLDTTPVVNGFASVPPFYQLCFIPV
On the % scale 0 is the no-effect control and ±100 the full control effect.

Structure (SMILES)	AC50	activity, negative = inhibition
O=C(Nc1nc2ccccc2n1Cc1ccccc1)c1ccc(COc2ccccc2[N+](=O)[O-])o1	1.26 µM (active)	
CCS(=O)(=O)N1CCC(C(=O)NCCCOC)CC1		-13.8% (inactive)
Cn1cccc1C(=O)N1CCC[C@@]2(CCN(c3ccccc3)C2)C1	5.01 µM (active)	
O=C1C2=C(NC(=S)NC2c2ccc(Cl)cc2)NC(c2ccc(Cl)cc2)N1c1ccc(Cl)cc1 (centres undefined)	2.24 µM (active)	
COC(=O)CNC(c1ccccc1Cl)c1cc(Br)ccc1NC(=O)CCN1CCOCC1 (centres undefined)	28.2 µM (active)	
N#Cc1cccc(-c2ccc3ncnc(NCc4ccccc4)c3c2)c1		-32.2% (inactive)
COc1cc(CNn2nnnc2N)ccc1OCc1c(Cl)cccc1Cl	2.51 µM (active)	
Cc1nc2cnc(N(C)C)nc2n(Cc2ccc(F)cc2)c1=O	1.58 µM (active)	
CC(C)(C)NC(=O)CSc1nnc(Cc2ccc3c(c2)OCO3)n1C1CCCCC1		-6.41% (inactive)
Cc1cc(N(CN2CCCC2=O)C(=O)c2ccc(F)cc2)no1		-20.2% (inactive)
Cn1cccc1C(=O)N1CCC2(CCCN(c3ccc(-c4ccccc4)cc3)C2)CC1		-39.1% (inactive)
CC(C)C(NC(=O)C12CC3CC(CC(C3)C1)C2)C(=O)NC1=NCCS1 (centres undefined)	10 µM (active)	
N#CC(=C1CCCC1)c1nc(-c2ccccc2)cs1	1.41 µM (active)	
CC1CC(OCC(O)CN2CCN(Cc3ccccc3)CC2)CC(C)(C)C1 (centres undefined)		-72.1% (inactive)
COc1ccc([N+](=O)[O-])cc1NC(=O)CC(C)c1ccccc1 (centres undefined)	3.55 µM (active)	
CC12COC3(C(=O)Nc4nccs4)CC1CCC32C (centres undefined)	2.24 µM (active)	
CCc1cccc(NC(=O)CN(C)S(=O)(=O)c2cnc[nH]2)c1	0.447 µM (active)	
CCNc1ncc2nc(-c3ccc(OC)cc3)c(=O)n(Cc3cccc(OC)c3)c2n1		-18.3% (inactive)
Cc1nc2ncnn2c(C)c1CCC(=O)N1CCN(C(=O)c2ccco2)CC1		-5.78% (inactive)
Cc1cc(=O)oc(C)c1C(=O)N1CCCCC1	4.47 µM (active)	
Clc1ccc(CO[C@@H](Cn2ccnc2)c2ccc(Cl)cc2Cl)cc1	0.0631 µM (active)	
COc1ccc(CNc2cc(-c3ccccc3OC)ncn2)c(OC)c1	2 µM (active)	
COc1ccc(C(=O)Nc2ccc(Cl)cc2C(=O)NCCN2CCOCC2)cc1	10 µM (active)	

Structure (SMILES)	AC50	activity, negative = inhibition
N[C@@H](Cc1ccccc1)C(=O)O		8.56% [at 11.4 µM] (inactive)
Nc1nc(-c2ccccc2)c(-c2ccccc2)c(-c2nc(N)nc(-c3ccccc3)c2-c2ccccc2)n1		13% [at 11.4 µM] (inactive)
CCS(=O)(=O)c1ccc2oc(Nc3cc(C)cc(C)c3)nc2c1	11.2 µM (active)	
COc1ccc(N2C(N)=NC(N)=NC2(C)C)cc1		-8.58% (inactive)
O=C(CSc1nnnn1-c1ccccc1)NCc1cccs1	0.891 µM (active)	
Cc1ccc(C(=O)COC(=O)c2ccccc2N2C(=O)C3C4CCC(C4)C3C2=O)cc1C (centres undefined)	14.1 µM (active)	
COc1ccc2nc(SCC(=O)Nc3ccc4c(c3)OCCO4)[nH]c2c1	10 µM (active)	
CC/C=C\CC[C@H](OC(=O)c1ccc(Br)cc1)C1=CCCCC1=O	2 µM (active)	
CSc1nc(O)c(Cc2ccccc2)c(=O)[nH]1		-4.58% (inactive)
CC[N+](CC)(CC(=O)Nc1c(C)cccc1C)Cc1ccccc1		-31% [at 25.6 µM] (inactive)
COc1ccc(C[N+](C)(C)N)cc1OC		22.8% [at 11.4 µM] (inactive)
Cn1c(=O)c2[nH]c([C@@H]3CC(=O)C[C@H](c4nc5c([nH]4)c(=O)n(C)c(=O)n5C)N3)nc2n(C)c1=O		1.66% [at 11.4 µM] (inactive)
COc1cc(/C=C(\C#N)C(=O)NCC2CCCO2)c([N+](=O)[O-])cc1OC (centres undefined)	11.2 µM (active)	
COC(=O)C(NNc1ccccc1)(NC(=O)c1ccccc1F)C(F)(F)F (centres undefined)	2.24 µM (active)	
CCOC(=O)c1c(NC(=S)NC(=O)c2cnn(CC)c2)sc2c1CCC(C)C2 (centres undefined)		-22% (inactive)
CCCC[C@@H]1C[C@H]1C(NC(=O)Cc1ccccc1)c1ccc(-c2ccccc2)cc1 (some centres undefined)		0.313% (inactive)
Cc1cc(-c2cc(C)c(O)c(C(C)(C)C)c2)cc(C(C)(C)C)c1O	1 µM (active)	
CCOc1ccc(C(=O)NC(=S)N(Cc2ccccc2)Cc2ccccc2)cc1	8.91 µM (active)	
O=c1[nH]c(=O)n([C@@H]2C[C@H](O)[C@H](CO)O2)cc1I		15.4% [at 25.6 µM] (inactive)
CN1C(C(=O)Nc2ccccn2)=C(O)c2ccccc2S1(=O)=O	inactive and 6.31 µM (active)	
CN(C)CCn1c(CO)nc2c1c(=O)n(C)c(=O)n2C		29.8% [at 11.4 µM] (inactive)
O=C(c1ccncc1)N1CCC2(CCN(Cc3nccs3)CC2)CC1		6.61% (inactive)
C/C(=N\NC(=O)c1[nH]c2c([N+](=O)[O-])cc(C)cc2c1-c1ccccc1)c1cccnc1	4.47 µM (active)	

Structure (SMILES)	AC50	activity, negative = inhibition
NNC(=O)c1ccc[n+](CCc2ccccc2)c1		-21.6% [at 11.4 µM] (inactive)
Cc1cc(C)c(C(N)=O)c(NC(=O)Nc2ccccc2)n1	inactive	
CCOCCCNC(=O)C1CCN(S(=O)(=O)N2CC(C)CC(C)C2)CC1 (centres undefined)		-22.9% (inactive)
COc1ccc(C(=O)OC(C)CN2CCN(C)CC2)cc1OC (centres undefined)		-16.7% (inactive)
COc1cccc(/C(O)=C2/C(=O)C(=O)N(c3ccccn3)C2c2ccc(OC)c(OC)c2)c1 (centres undefined)		1.45% (inactive)
S=C1SCN(Cc2ccccn2)CN1Cc1ccco1	2.24 µM (active)	
CC(C)OC(=O)C(CC(=O)O)N1CCOCC1 (centres undefined)		-11.3% (inactive)
COCCNC(=O)c1cn(Cc2c(F)cccc2Cl)nn1	14.1 µM (active)	
Cc1c(NC(=O)C(Sc2ccccc2)c2ccccc2)cccc1[N+](=O)[O-] (centres undefined)	0.891 µM (active)	
O=C(Cc1ccccc1)N/N=C/c1ccccc1OCc1ccc(Cl)cc1	4.47 µM (active)	
O=S(=O)(c1ccccc1)N1CCC[C@@]2(CCN(c3ccncc3)C2)C1	0.398 µM (active)	
COCC(=O)N1CCC2(CC1)CCN(c1ncccn1)CC2		29.1% (inactive)
COc1ccc(CNc2ncncc2-c2ccc(C(=O)N(C)C)cc2)c(OC)c1	15.8 µM (active)	
Cc1nn(Cc2ccc(Cl)cc2)c(C)c1NC(=O)Cn1nc([N+](=O)[O-])c(Cl)c1C		25.1% (inactive)
Cc1c(NCc2cc(Cl)ccc2O)c(=O)n(-c2ccccc2)n1C	5.62 µM (active)	
Cn1c(=O)c(-c2cc(F)cc(F)c2)nc2cnc(N3CCOCC3)nc21		-14.8% (inactive)
O=C(O)/C=C\C(=O)Nc1ccc2c(c1)C(=O)c1cc(F)ccc1-2		28.8% [at 11.4 µM] (inactive)
O=C(COc1ccc(Cl)cc1Cl)N/N=C/CCc1ccccc1	2 µM (active)	
COc1cccc(Cn2c(=O)c(-c3ccccc3)nc3cnc(N(C)C)nc32)c1		-36% (inactive)
O=C(O)c1cccnc1C(=O)O		-5.23% (inactive)
C=C(C)COc1ccc2c(c1)CCC1C2CC[C@]2(C)C(=O)/C(=N/O)CC12 (some centres undefined)		19.2% [at 11.4 µM] (inactive)
COC(=O)C/C=C1\c2ccccc2[C@H](OC)[C@H]1C		23.9% [at 11.4 µM] (inactive)
OCCCNCc1ccccn1		31.9% [at 11.4 µM] (inactive)
